Screening data (PubChem)
Hits are enriched below; roughly 8% of the tested compounds scored in any of these assays.
MCF10A rereplic: DNA re-replication induction in MCF 10a cells | Potency, µM (doses to about 46.1 µM), most hits filed as activators | MCF 10A DNA re-replication, Hoechst nuclear intensity, 48 h | hit rate 2.9% among 350,000; also: nearly all actives have a fitted effect of over 50% in size
HT1080 IDH1KD tx: toxicity to HT-1080 IDH1 knockdown cells (counter line). hit rate 2% among 360,000. HT-1080 IDH1 knockdown viability, ATP luminescence, 48 h. Potency, µM (doses to about 46.1 µM), usual class: cytotoxic. AID 686971
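HT-1080-IDH1KD cells (IDH1 knocked down), 750/well in RPMI with 5% FBS, treated with compound 48 h at 37 degrees C. Viability by CellTiter-Glo luminescence, normalised to DMSO and no-cell wells; concentration-response curves classed.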
KB-3-1 tox: kills parental KB-3-1 adenocarcinoma cells; Potency, µM (doses to about 46.1 µM), hits mostly cytotoxic; AID 1347075; hit rate 1.4% among 400,000; KB-3-1 viability, CellTiter-Glo ATP luminescence, 72 h; also: nearly all actives have a fitted effect of over 60% in size
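KB-3-1 parental drug-naive adenocarcinoma cells in DMEM/10% FBS, incubated 72 h at 37 C with pin-transferred compounds across a concentration series. Viability by CellTiter-Glo luminescence; concentration-response curves fitted after normalization.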
HT1080-NT tox: kills 2HG-producing HT-1080-NT fibrosarcoma cells. Potency, µM (doses to about 46.1 µM), actives largely listed as cytotoxic. HT-1080-NT fibrosarcoma viability, CellTiter-Glo ATP luminescence, 48 h. hit rate 1.6% among 360,000. AID 686970;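 also: NT is the 2HG producing partner of a matched IDH1 knockdown line; nearly all actives have a fitted effect of over 55% in size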
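Luminescent CellTiter-Glo readout after 48 hours of compound exposure at 37 degrees C defined viability of HT-1080-NT cells. Activity was normalized to DMSO wells and cell-free media wells; concentration-response curves were fitted and assigned curve classes.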
KB-V1 MDR tox: kills drug-selected multidrug resistant KB-V1 cells; Potency, µM (titrated, usually from 46.1 µM), actives largely listed as cytotoxic; hit rate 3.4% among 400,000; KB-V1 MDR cells viability, CellTiter-Glo, 72 h; also: nearly all actives have a fitted effect of over 60% in size
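Cells of the MDR subline KB-V1 are plated, dosed with compound at multiple concentrations, and incubated 72 h at 37 degrees C; CellTiter-Glo is then added and luminescence read after 10 min.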
SW480 rereplic: inducers of DNA re-replication in SW480 colon cancer cells; SW480 DNA re-replication, Hoechst DNA content imaging, 48 h; Potency, µM (series often up to 46.1 µM), usual class: activators; hit rate 1.8% among 340,000; also: nearly all actives have a fitted effect of over 55% in size
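Treated cells incubate 48 hr (37 C, 5% CO2), are stained 40 min with Hoechst, and nuclear fluorescence is enumerated; a rise in nuclei with high DNA signal marks re-replication.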
A number is an active result; ! = repeats disagree; [ ] = dose if it differs, or a comment. Calls follow the shape of the dose curve; as a rule, active = well fitted curve in the direction sought with a large enough effect; inconclusive = small, poorly fitted or top-dose-only effect, or another doubt; inactive = no such curve, though single readings can be large; an effect the other way counts as inactive or inconclusive.

How did C[C@]12CC[C@@H]3c4ccc(O)cc4CC[C@H]3[C@@H]1CC[C@@H]2OC(=O)CCC1CCCC1 do in these assays?
MCF10A rereplic: inactive; HT1080 IDH1KD tx: inactive; KB-3-1 tox: inactive; HT1080-NT tox: inactive; KB-V1 MDR tox: inactive; SW480 rereplic: inactive

How did COc1ccc(N2COC3c4cccc5cccc(c45)C32)cc1 (configuration not stated) do in these assays?
MCF10A rereplic: 23.1µM; HT1080 IDH1KD tx: inactive; KB-3-1 tox: inactive; HT1080-NT tox: inactive; KB-V1 MDR tox: inactive; SW480 rereplic: inactive

What do the screens show for `COc1ccc(C2C(C#N)=C(N)Oc3cc4c(cc32)OCO4)cc1` (configuration not stated)?
MCF10A rereplic: 20.6µM; HT1080 IDH1KD tx: inactive; KB-3-1 tox: inactive; HT1080-NT tox: inactive; KB-V1 MDR tox: inactive; SW480 rereplic: inconclusive

Results for CCN(CC)c1ccc(/C=N/NC(=O)c2ccco2)c(O)c1 ?
MCF10A rereplic: 21µM; HT1080 IDH1KD tx: inconclusive; KB-3-1 tox: inconclusive; HT1080-NT tox: inconclusive; KB-V1 MDR tox: inactive; SW480 rereplic: 1.5µM

How did COC(=O)C1CCC(=O)N1C(c1ccc(OC)cc1)c1cc(OC)c(OC)c(OC)c1 (configuration not stated) do in these assays?
MCF10A rereplic: 1.3µM; HT1080 IDH1KD tx: inconclusive; KB-3-1 tox: 0.82µM; HT1080-NT tox: 1.16µM; KB-V1 MDR tox: 7.31µM; SW480 rereplic: 0.731µM

How did CN(C)CCCN(C(=O)/C=C/c1cccs1)c1nc2ccc(F)cc2s1 do in these assays?
MCF10A rereplic: 23.1µM; HT1080 IDH1KD tx: inconclusive; KB-3-1 tox: 20.6µM; HT1080-NT tox: 9.2µM; KB-V1 MDR tox: 18.4µM; SW480 rereplic: inconclusive

Results for O=C(CSc1nnc(Cc2ccccc2)o1)N1CCCC1 ?
MCF10A rereplic: inactive; HT1080 IDH1KD tx: inactive; KB-3-1 tox: inactive; HT1080-NT tox: inactive; KB-V1 MDR tox: inactive; SW480 rereplic: inactive

How did O=S(=O)(Nc1cccc2ccccc12)N1CCCC1 do in these assays?
MCF10A rereplic: 8.2µM; HT1080 IDH1KD tx: inactive; KB-3-1 tox: inactive; HT1080-NT tox: inactive; KB-V1 MDR tox: inconclusive; SW480 rereplic: inactive

Results for COc1ccc(S(=O)(=O)N2CCc3ccccc32)cc1C(=O)NCCc1ccc(S(N)(=O)=O)cc1 ?
MCF10A rereplic: inactive; HT1080 IDH1KD tx: inactive; KB-3-1 tox: inactive; HT1080-NT tox: inactive; KB-V1 MDR tox: inactive; SW480 rereplic: inactive

What do the screens show for `O=C(Cc1ccccc1[N+](=O)[O-])NC1CC1`?
MCF10A rereplic: inactive; HT1080 IDH1KD tx: inactive; KB-3-1 tox: inactive; HT1080-NT tox: inactive; KB-V1 MDR tox: inactive; SW480 rereplic: inactive

How did CS(=O)(=O)N(Cc1ccc(C(=O)Nc2ccccc2Sc2ccccc2)cc1)c1ccccc1 do in these assays?
MCF10A rereplic: inconclusive; HT1080 IDH1KD tx: inconclusive; KB-3-1 tox: inactive; HT1080-NT tox: inconclusive; KB-V1 MDR tox: inactive; SW480 rereplic: inconclusive

What do the screens show for `CC(C)(C)c1ccc(-n2ncc3c2CCCC3NC(=O)CCn2cncn2)cc1` (configuration not stated)?
MCF10A rereplic: inactive; HT1080 IDH1KD tx: inactive; KB-3-1 tox: inactive; HT1080-NT tox: inactive; KB-V1 MDR tox: inconclusive; SW480 rereplic: inactive

How did COC(=O)c1c(NC(=S)NN2CCN(C)CC2)sc2c1CCC(C)C2 (configuration not stated) do in these assays?
MCF10A rereplic: inconclusive; HT1080 IDH1KD tx: 16.4µM; KB-3-1 tox: inconclusive; HT1080-NT tox: 18.4µM; KB-V1 MDR tox: inconclusive; SW480 rereplic: inactive

What do the screens show for `CC(C)(C)C(=O)NCc1ccc(C(=O)CSc2nnc(C3CC3)n2C2CC2)s1`?
MCF10A rereplic: inactive; HT1080 IDH1KD tx: inactive; KB-3-1 tox: inactive; HT1080-NT tox: inactive; KB-V1 MDR tox: inactive; SW480 rereplic: inactive

How did Cc1ccc(C(=O)OCC(=O)N2c3ccccc3NC(=O)C2(C)C)cc1S(=O)(=O)N1CCCCC1 do in these assays?
MCF10A rereplic: inconclusive; HT1080 IDH1KD tx: inactive; KB-3-1 tox: inconclusive; HT1080-NT tox: inactive; KB-V1 MDR tox: inactive; SW480 rereplic: inactive

How did CCOC(=O)N1CCC(NC(=O)CS(=O)Cc2nc(-c3ccc(Cl)cc3)oc2C)CC1 (configuration not stated) do in these assays?
MCF10A rereplic: inactive; HT1080 IDH1KD tx: inconclusive; KB-3-1 tox: inactive; HT1080-NT tox: 18µM; KB-V1 MDR tox: inactive; SW480 rereplic: inactive

What do the screens show for `Cc1cc(C)c2c(c1)-c1c(ssc1=S)C(C)(C)N2C(=O)CSc1nncn1C`?
MCF10A rereplic: inconclusive; HT1080 IDH1KD tx: 18µM; KB-3-1 tox: 21µM; HT1080-NT tox: inconclusive; KB-V1 MDR tox: 23µM; SW480 rereplic: inactive

What do the screens show for `O=C(NCCc1c[nH]c2ccccc12)C(=O)NCC(c1ccco1)N1CCN(c2ccccc2F)CC1` (configuration not stated)?
MCF10A rereplic: inconclusive; HT1080 IDH1KD tx: inactive; KB-3-1 tox: inconclusive; HT1080-NT tox: inactive; KB-V1 MDR tox: inactive; SW480 rereplic: inactive

How did COc1ccc(O)c(C(=O)c2cnn(S(=O)(=O)c3ccc(C)cc3)c2)c1 do in these assays?
MCF10A rereplic: inconclusive; HT1080 IDH1KD tx: inactive; KB-3-1 tox: inconclusive; HT1080-NT tox: inactive; KB-V1 MDR tox: inconclusive; SW480 rereplic: inactive

Results for Fc1ccc(NC(=S)N2CCn3cccc3C2c2cccnc2)cc1 (configuration not stated) ?
MCF10A rereplic: inactive; HT1080 IDH1KD tx: inactive; KB-3-1 tox: inactive; HT1080-NT tox: inactive; KB-V1 MDR tox: inactive; SW480 rereplic: inactive

Results for CC(C)(O)C#Cc1ccc(C(=O)N2CCCC(CNS(=O)(=O)c3cccs3)C2)o1 (configuration not stated) ?
MCF10A rereplic: inactive; HT1080 IDH1KD tx: inactive; KB-3-1 tox: inactive; HT1080-NT tox: inactive; KB-V1 MDR tox: inactive; SW480 rereplic: 21µM

How did O=C(CSc1nc(Cc2ccccc2)nc2ccccc12)Nc1nc2c(s1)CCCC2 do in these assays?
MCF10A rereplic: 23.1µM; HT1080 IDH1KD tx: inconclusive; KB-3-1 tox: inactive; HT1080-NT tox: inactive; KB-V1 MDR tox: inconclusive; SW480 rereplic: 20.6µM

Results for O=C(OCc1ccccc1F)c1cc([N+](=O)[O-])ccc1N1CCOCC1 ?
MCF10A rereplic: inactive; HT1080 IDH1KD tx: inactive; KB-3-1 tox: inactive; HT1080-NT tox: inactive; KB-V1 MDR tox: 18.4µM; SW480 rereplic: inactive

How did COc1ccccc1C1=CC(=O)C[C@H](c2ccc(Cl)cc2)C1 do in these assays?
MCF10A rereplic: inactive; HT1080 IDH1KD tx: inconclusive; KB-3-1 tox: inactive; HT1080-NT tox: inconclusive; KB-V1 MDR tox: inactive; SW480 rereplic: inconclusive

Results for Cc1cccc(NS(=O)(=O)c2ccc(NC(=O)CN(c3cc([N+](=O)[O-])ccc3C)S(C)(=O)=O)cc2)c1 ?
MCF10A rereplic: inconclusive; HT1080 IDH1KD tx: inconclusive; KB-3-1 tox: inactive; HT1080-NT tox: inconclusive; KB-V1 MDR tox: inactive; SW480 rereplic: 18µM

What do the screens show for `CCCCNC(=O)COC(=O)c1ccc(N(C)C)cc1`?
MCF10A rereplic: inactive; HT1080 IDH1KD tx: inactive; KB-3-1 tox: inactive; HT1080-NT tox: inactive; KB-V1 MDR tox: inactive; SW480 rereplic: inactive

What do the screens show for `COC(=O)C1=CN(Cc2ccc(C)cc2)C=C(C(=O)OC)C1c1ccc(F)c(F)c1`?
MCF10A rereplic: 23.1µM; HT1080 IDH1KD tx: inactive; KB-3-1 tox: inactive; HT1080-NT tox: inactive; KB-V1 MDR tox: inconclusive; SW480 rereplic: 4.61µM
